Reference: PubChem BioAssay
Activity calls are given as the source filed them. Cut-off read from the data, not from the text of the source, unless noted: active = inhibition above about 80%; inactive = the rest.

Columns and labels:
[1] = sensitizers of A549 cells to miR-34 induction, primary screen, imaging, A549 dox-inducible miR-34, nuclei and caspase counts (AID 1347080;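 active = compounds whose cell count with miR-34 switched on is under 0.7 times the count with it off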); settings: A549 miR-34 inducible, Hoechst nuclei count, 48 h
[2] = survival rescue of mitochondrial mutant cells in low glucose, primary screen, MELAS cybrids, Rieske KO mouse fibroblasts, CellTiter-Glo (AID 1508586;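 active = mean z-score across replicates of 1.96 or higher in either the MELAS or the Rieske mutant cell line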;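 note: z relative to plate mean and SD of compound and empty wells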)
[3] = LFS_MB_P medulloblastoma growth inhibition, cell-based, chromothripsis tumors, cisplatin or BGB combos (AID 1671449); settings: LFS_MB_P medulloblastoma cells;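 note: cells exposed for 96 hours; 0% = vehicle DMSO and 100% = killing by high DMSO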
[4] = HDN33 neuroblastoma growth inhibition, cell-based, chromothripsis tumors, cisplatin or BGB combos (AID 1671450); settings: HDN33 neuroblastoma cells, stronger effect = higher value;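 note: cells exposed to compound for four days; 0% = vehicle DMSO and 100% = cell killing by high DMSO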
[5] = ICB984 medulloblastoma cell growth inhibition, synergistic combos for chromothripsis tumors, cisplatin or BGB combos (AID 1671451; call rule not given here;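 note: cells exposed for 96 hours before readout; 0% = vehicle DMSO and 100% = killing by high DMSO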); settings: ICB984 medulloblastoma cells, drug combinations, stronger effect = higher value
[6] = LFS_MB_1R medulloblastoma cell growth inhibition, synergistic combos for chromothripsis tumors, cisplatin or BGB combos (AID 1671452); settings: LFS_MB_1R medulloblastoma cells, stronger effect = higher value;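 note: cells exposed for 96 hours before readout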
[7] = HTB85 osteosarcoma cell growth inhibition, synergistic combos for chromothripsis tumors, BGB or cisplatin IC20 combos (AID 1671453); settings: HTB85 osteosarcoma cells, drug combinations, stronger effect = higher value;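 note: cells exposed for 96 hours before readout; 0% = vehicle DMSO and 100% = high DMSO killing control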
[8] = CRL2098 osteosarcoma cell growth inhibition, synergistic combos for chromothripsis tumors, BGB or cisplatin IC20 combos (AID 1671454); settings: CRL2098 osteosarcoma cells, drug combinations, stronger effect = higher value;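 note: cells exposed for 96 h before readout; 0% = vehicle DMSO and 100% = killing by high DMSO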
[9] = HD-MB03 medulloblastoma cell growth inhibition, synergistic combos for chromothripsis tumors, BGB or cisplatin IC20 combos (AID 1671455; in the data active = inhibition above about 83%;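 note: 0% = vehicle DMSO and 100% = high DMSO as cytotoxic control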); settings: HD-MB03 medulloblastoma cells, stronger effect = higher value
[10] = UWB1.289 ovarian carcinoma cell growth inhibition, synergistic combos for chromothripsis tumors, BGB or cisplatin combos (AID 1671456); settings: UWB1.289 ovarian carcinoma cells, stronger effect = higher value;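 note: cells exposed to compound for four days; 0% = vehicle DMSO and 100% = killing by high DMSO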
[11] = LFS_MB_2R medulloblastoma cell growth inhibition, synergistic combos for chromothripsis tumors, cisplatin combos (AID 1671457); settings: LFS_MB_2R medulloblastoma cells, stronger effect = higher value;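 note: cells exposed to compound for four days before readout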
[12] = MDA-MB-436 breast carcinoma cell growth inhibition, synergistic combos for chromothripsis tumors, BGB or cisplatin combos (AID 1671458; call rule not given here;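 note: cells exposed for 96 hours; 0% = vehicle DMSO and 100% = killing by high DMSO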); settings: MDA-MB-436 breast carcinoma growth inhibition, drug combinations, stronger effect = higher value
[13] = UWB1.289_BRCA1 ovarian cancer growth, cell-based, BGB or cisplatin combinations (AID 1671459); settings: UWB1.289 BRCA1 ovarian carcinoma, drug combinations, stronger effect = higher value
[14] = human astrocyte viability loss, single and combined drugs, cytotoxicity control for chromothriptic childhood tumor combination screen, cell-based, BGB or cisplatin IC20 combos (AID 1671460); settings: Human astrocytes, drug combinations, stronger effect = higher value;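 note: cells exposed to compounds for 96 hours before viability readout; 0% = vehicle and 100% = killing control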
[15] = growth inhibition of BT084 medulloblastoma cells, cell-based, ICGC_MB145, cisplatin and BGB IC40 combos (AID 1671461); settings: drug combinations, stronger effect = higher value;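 note: cells exposed to drugs for 96 hours; 0% = vehicle DMSO and 100% = high DMSO full killing control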
[16] = growth inhibition of RCMB18 medulloblastoma cells, cell-based, cisplatin and BGB IC40 combos (AID 1671462); settings: stronger effect = higher value;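 note: cells exposed to compound for four days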
[17] = growth inhibition of CRL1545 osteosarcoma cells, cell-based, cisplatin and BGB IC20 combos (AID 1671464); settings: stronger effect = higher value;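 note: cells exposed to compound for 96 hours before readout; 0% = vehicle DMSO and 100% = high DMSO killing control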
[18] = measured here: combination with BGB IC40, at 0.05 µM
[19] = measured here: with BGB IC20 combination, at 0.5 µM
[20] = measured here: with cisplatin IC20 combination, at 0.5 µM
[21] = measured here: combination with cisplatin, at 0.5 µM
[22] = measured here: combination with cisplatin, at 5 µM

SMILES: O=C(O)c1cc2cccc([N+](=O)[O-])c2[nH]1
- fold change ([1]; stronger effect = lower value, cell number ratio, induced over uninduced): 0.946 (inactive)
- fold change ([1]; measured here: relative caspase fold change +Dox/-Dox): 0.523
- cell count ([1]; measured here: total cells with miR-34 induction, stronger effect = lower value): 8560
- cell count ([1]; measured here: total cells without miR-34 induction): 9040
- z-score ([2]; MELAS cybrid survival, CellTiter-Glo 48 h, stronger effect = higher value): -0.36 (inactive)
- z-score ([2]; Rieske KO mouse fibroblast survival, CellTiter-Glo 72 h): 0.315
- inhibition ([3]; at 0.5 µM, stronger effect = higher value): -23.9% (inactive)
- inhibition ([3]; measured here: combination with BGB IC20, at 0.005 µM): -6.46%
- inhibition ([3]; measured here: combination with BGB IC40, at 0.005 µM): -31.7%
- inhibition [3, 18]: -15.1%
- inhibition ([3]; measured here: combination with cisplatin, at 0.5 µM, stronger effect = higher value): -30%
- inhibition ([3]; measured here: combination with cisplatin, at 5 µM, stronger effect = higher value): -50.9%
- inhibition ([4]; BGB combo, at 5 µM): -9.55%
- inhibition ([4]; at 0.5 µM): -19.2% (inactive)
- inhibition ([4]; cisplatin combo, at 5 µM): -1.64%
- inhibition [4, 19]: -22.3%
- inhibition [4, 20]: -18.1%
- inhibition ([4]; single agent, at 5 µM): -9.97%
- inhibition ([5]; BGB IC20 combo, at 0.005 µM): -35.7%
- inhibition ([5]; BGB IC40 combo, at 0.005 µM): -62.5%
- inhibition ([5]; BGB IC40 combo, at 0.05 µM): -61%
- inhibition ([5]; at 0.5 µM): -39.2% (inactive)
- inhibition ([5]; cisplatin combo, at 0.05 µM): -67.4%
- inhibition ([5]; cisplatin combo, at 0.5 µM): -58.3%
- inhibition ([5]; cisplatin combo, at 5 µM): -47.8%
- inhibition ([5]; measured here: 5 uM single agent, at 5 µM): -25.3%
- inhibition ([6]; at 0.5 µM): -25.3% (inactive)
- inhibition [6, 18]: -24.6%
- inhibition [6, 21]: -18.7%
- inhibition [6, 22]: -30.6%
- inhibition ([7]; at 0.5 µM): -15.9% (inactive)
- inhibition ([7]; measured here: with BGB IC20, at 0.5 µM): -41.2%
- inhibition ([7]; measured here: with BGB IC20, at 5 µM): -22.3%
- inhibition ([7]; measured here: with cisplatin IC20, at 0.5 µM): -7.91%
- inhibition ([7]; measured here: with cisplatin IC20, at 5 µM): -2.59%
- inhibition ([7]; single agent, at 5 µM): -17.2%
- inhibition ([8]; at 0.5 µM): -68.3% (inactive)
- inhibition ([8]; measured here: combination with BGB at IC20, at 0.5 µM): -23.9%
- inhibition ([8]; measured here: combination with cisplatin at IC20, at 0.5 µM): -78.8%
- inhibition ([9]; at 0.5 µM): -5.12% (inactive)
- inhibition ([9]; measured here: combo with BGB at IC20, at 0.5 µM): -8.83%
- inhibition ([9]; measured here: combo with cisplatin at IC20, at 0.5 µM): 1.4%
- inhibition ([10]; at 0.5 µM): -15.9% (inactive)
- inhibition ([10]; measured here: inhibition with BGB combination, at 0.05 µM): -35.8%
- inhibition ([10]; measured here: inhibition with cisplatin combination, at 0.05 µM): 40%
- inhibition ([11]; at 0.5 µM): -32% (inactive)
- inhibition [11, 21]: -28.5%
- inhibition [11, 22]: -29.3%
- inhibition ([12]; at 0.5 µM): -23.3% (inactive)
- inhibition ([12]; measured here: BGB combination, at 0.5 µM): -25%
- inhibition ([12]; measured here: BGB combination, at 5 µM): -42.9%
- inhibition ([12]; measured here: cisplatin combination, at 0.5 µM): -25.6%
- inhibition ([12]; measured here: cisplatin combination, at 5 µM): -40.6%
- inhibition ([13]; BGB combination, concentration series, at 5 µM): -18.8%
- inhibition ([13]; at 0.5 µM): -21.8% (inactive)
- inhibition ([13]; cisplatin combination, concentration series, at 5 µM): -8.12%
- inhibition ([14]; at 0.5 µM): -16% (inactive)
- inhibition ([14]; measured here: combo with BGB IC20, at 0.5 µM): -13.8%
- inhibition ([14]; measured here: combo with cisplatin IC20, at 0.5 µM): -5.7%
- inhibition ([15]; at 0.5 µM): -15.5% (inactive)
- inhibition ([15]; cisplatin combination, at 0.5 µM): -11.3%
- inhibition ([15]; cisplatin combination, at 5 µM): -2.07%
- inhibition ([15]; measured here: BGB IC40 combination 0.05 uM, at 0.05 µM): -9.88%
- inhibition ([15]; single agent, at 5 µM): -23.7%
- inhibition ([16]; at 0.5 µM): -11.6% (inactive)
- inhibition ([16]; cisplatin combo, at 5 µM): 27.1%
- inhibition ([16]; measured here: BGB IC40 combination, at 0.05 µM): -14.6%
- inhibition [16, 21]: 5.09%
- inhibition ([16]; single agent, at 5 µM): -41.3%
- inhibition ([17]; at 0.5 µM): -22.4% (inactive)
- inhibition [17, 19]: -10%
- inhibition [17, 20]: -28.5%
- inhibition ([17]; single agent, at 0.05 µM): 22.7%
- inhibition ([17]; single agent, at 5 µM): -25.9%
